Assay outcomes as filed in PubChem.
In the library only some 2.4% were active in any assay of this set; here they are far more common.
WRN helicase inh-1: WRN helicase (human) inhibition; 0.46% of 360,000 active; WRN helicase unwinding, fluorescent forked duplex, kinetic; Potency, µM (titrated, usually from 114 µM), inactives show top-dose activity change, negative = inhibition, most hits filed as inhibitors; AID 651768; Q14191; also: % is scaled to controls: 0 for no effect and ±100 for the full control effect; nearly all actives have a fitted effect of over 55% in size
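WRN at 20 nM final was preincubated with compound for 15 min at room temperature; reaction started with 100 nM forked duplex oligonucleotide carrying fluorophore and quencher plus 2 mM ATP (final). Unwinding followed kinetically by red fluorescence (ex 525/em 598 nm).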
POLB inh: inhibitors of human DNA polymerase beta | P06746 | Pol beta primer extension/strand displacement, fluorescence kinetic | Potency, µM (series often up to 114 µM), for the others: at the highest dose activity change, negative = inhibition, usual class: inhibitors | 1.3% of 340,000 active | AID 485314; also: % is scaled to controls: 0 for no effect and ±100 for the full control effect
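Reaction started by 50 nM substrate onto compound-treated Pol beta (10 nM, 15 min preincubation, room temperature); plates read at 0 min and 10 min. Normalized concentration-effect data fitted by four-parameter Hill equation.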
Pol iota inh: inhibitors of human DNA polymerase iota; Q9UNA4; Pol iota fluorescent replication assay, 10 min; Potency, µM (titrated, usually from 115 µM), for inactives: at the top dose activity, negative = inhibition, hits mostly inhibitors; 1% of 390,000 active; AID 588590
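Pol iota at 10 nM preincubated 15 min with compounds at room temperature; reaction started with fluorescent substrate, 50 nM final. Fluorescence read kinetically at 0 and 10 min; buffer-only wells as negative control.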
FEN1 inh-1: inhibitors of human flap endonuclease 1; Recombinant FEN1 flap cleavage, fluorescence, 15 min; Potency, µM (top dose mostly 114 µM), for the others: at the highest dose activity change, negative = inhibition, usual class: inhibitors; 0.35% of 390,000 active; P39748; also: % is scaled to controls: 0 for no effect and ±100 for the full control effect; nearly all actives have a fitted effect of over 65% in size
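Quantitative HTS format: each compound was titrated, incubated with 10 nM nuclease for 15 min at room temperature, then challenged with flap substrate at 50 nM final. Signal change over 15 min gave concentration–effect curves.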
Pol kappa inh-1: blocks human DNA polymerase kappa activity; Q9UBT6; purified Pol kappa, fluorescent DNA synthesis assay, 10 min; Potency, µM (doses to about 107 µM), for the others: at the top dose activity, negative = inhibition, hits mostly inhibitors; 0.53% of 400,000 active; also: % is scaled to controls: 0 for no effect and ±100 for the full control effect
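First, compounds were pin-transferred onto 10 nM Pol kappa. After 15 min at room temperature, substrate was added to 50 nM final. Fluorescence was then measured kinetically at 0 and 10 min.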
Pol eta inh-1: DNA polymerase eta (human) inhibition. Q9Y253. recombinant Pol eta, fluorescent DNA replication assay. Potency, µM (series often up to 114 µM), without a hit: at the top dose activity change, negative = inhibition, usual class: inhibitors. 1.2% of 390,000 active; also: % is scaled to controls: 0 for no effect and ±100 for the full control effect
Target sequence (Q9Y253 whole entry, looked up): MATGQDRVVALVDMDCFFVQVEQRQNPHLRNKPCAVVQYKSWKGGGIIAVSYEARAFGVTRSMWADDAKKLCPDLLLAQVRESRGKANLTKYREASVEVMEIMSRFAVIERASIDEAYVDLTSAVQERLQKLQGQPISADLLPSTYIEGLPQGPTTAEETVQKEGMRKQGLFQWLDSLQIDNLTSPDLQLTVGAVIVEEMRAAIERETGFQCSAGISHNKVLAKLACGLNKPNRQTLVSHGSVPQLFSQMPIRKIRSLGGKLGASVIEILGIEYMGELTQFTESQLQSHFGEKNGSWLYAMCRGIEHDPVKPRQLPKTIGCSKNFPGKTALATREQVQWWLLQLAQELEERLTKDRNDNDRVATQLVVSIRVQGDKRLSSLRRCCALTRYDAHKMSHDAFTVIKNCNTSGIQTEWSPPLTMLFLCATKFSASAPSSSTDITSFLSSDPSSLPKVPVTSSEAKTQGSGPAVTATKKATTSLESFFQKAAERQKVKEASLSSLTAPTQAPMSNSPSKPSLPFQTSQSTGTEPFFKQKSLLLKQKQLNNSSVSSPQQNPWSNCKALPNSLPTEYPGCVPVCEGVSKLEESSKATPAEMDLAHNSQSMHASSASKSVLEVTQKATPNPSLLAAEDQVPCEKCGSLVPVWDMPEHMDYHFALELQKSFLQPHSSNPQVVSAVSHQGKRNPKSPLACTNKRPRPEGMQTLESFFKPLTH
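Pol eta (10 nM) was preincubated with compounds for 15 min at room temperature, after which fluorescent replication substrate (50 nM final) was added to start the reaction. Fluorescence was read kinetically at 0 and 10 min.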
TbPGK inh: validation of Trypanosoma brucei phosphoglycerate kinase inhibitors; Potency, µM (doses to about 57.5 µM), without a hit: top-dose activity change, negative = inhibition, usual class: inhibitors; shares compounds with Pol kappa inh-1; TbPGK coupled GAPDH assay, Kinase-Glo luminescence; 79% of 500 active; also: % is scaled to controls: 0 for no effect and ±100 for the full control effect; nearly all actives have a fitted effect of over 65% in size
Pol iota confirm: Confirm cherry-picked inhibitors of human polymerase iota; shares compounds with Pol kappa inh-1; Pol iota primer extension, TAMRA/BHQ fluorescence; Potency, µM, actives largely listed as inhibitors; 77% of 1,500 active; AID 720496
Pol kappa inh-2: Pol kappa (human) inhibition, cherry-pick confirmation; shares compounds with Pol eta inh-1; purified Pol-kappa, fluorescent strand-displacement substrate; Potency, µM, actives largely listed as inhibitors; 76% of 920 active; AID 720501
Pol eta inh-2: confirmation of human DNA polymerase eta inhibitors; shares compounds with Pol eta inh-1; Pol eta primer extension, TAMRA/BHQ fluorescence, 10 min; Potency, µM, usual class: inhibitors; 64% of 2,600 active; AID 720502
FEN1 inh-2: FEN1 inhibition, cherry-pick retest; shares compounds with FEN1 inh-1; FEN1 flap cleavage, TAMRA/BHQ2 fluorogenic DNA substrate; Potency, µM, usual class: inhibitors; 79% of 880 active; also: nearly all actives have a fitted effect of over 60% in size
WRN helicase inh-2: confirmation of human WRN helicase inhibitors; 63% of 610 active; Potency, µM (series often up to 57.1 µM), for inactives: at the top dose activity, negative = inhibition, usual class: inhibitors; shares compounds with WRN helicase inh-1; WRN helicase DNA unwinding, fluorescence kinetic; also: nearly all actives have a fitted effect of over 65% in size
TO DNA binding: binds DNA, flagged in WRN inhibitor counterscreen; shares compounds with WRN helicase inh-1; thiazole orange DNA binding displacement, fluorescence; Potency, µM (series often up to 57.1 µM), for the others: top-dose activity change, negative = inhibition, most hits filed as inhibitors; 10% of 610 active; AID 720499;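 also: drop in dye fluorescence marks compound binding to DNA; % is scaled to controls: 0 for no effect and ±100 for the full control effect; nearly all actives have a fitted effect of over 60% in size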
BLM helicase inh: blocks human BLM helicase in WRN counterscreen; shares compounds with WRN helicase inh-1; Potency, µM (series often up to 57.1 µM), for inactives: at the top dose activity change, negative = inhibition, most hits filed as inhibitors; 60% of 610 active; Recombinant BLM helicase DNA unwinding, red fluorescence; also: nearly all actives have a fitted effect of over 60% in size
Numbers without * were called inactive; [ ] = another dose, or the depositor's remark. Calls follow the shape of the dose curve; as a rule, active = well fitted curve in the direction sought with a large enough effect; inconclusive = small, poorly fitted or top-dose-only effect, or another doubt; inactive = no such curve, though single readings can be large; an effect the other way counts as inactive or inconclusive. Potency is read from the fitted curve at half-maximal effect.

What do the screens show for `O=C(NC(O)C(Cl)(Cl)Cl)NC(O)C(Cl)(Cl)Cl` (stereo not given)?
Pol kappa inh-1: -8%[19.4 µM]

Results for CCN(CCCl)c1cc(CN(C)C)cc(NC(=O)c2ccc(C(=O)Nc3cc(CN(C)C)cc(N(CC)CCCl)c3)cc2)c1 ?
WRN helicase inh-1: inconclusive; Pol iota inh: 28µM*; FEN1 inh-1: inconclusive; Pol kappa inh-1: inconclusive; Pol eta inh-1: 11µM*; Pol iota confirm: 24*; Pol kappa inh-2: 0.53*; WRN helicase inh-2: 22µM*; TO DNA binding: -18%; BLM helicase inh: inconclusive

How did O=C1NC(=O)N(c2ccc(F)cc2)C(=O)/C1=C/c1ccc(N2CCOCC2)cc1 do in these assays?
WRN helicase inh-1: -33%; POLB inh: 1%; Pol iota inh: 56%; FEN1 inh-1: 1%; Pol kappa inh-1: 1%; Pol eta inh-1: -16%

How did CCN1/C(=C/C=C/C2=[N+](CC)c3ccccc3C2(C)C)C(C)(C)c2ccccc21 do in these assays?
WRN helicase inh-1: 4.7µM*; Pol eta inh-1: 32µM*; Pol iota confirm: 38*; Pol kappa inh-2: 67*; Pol eta inh-2: 67*; FEN1 inh-2: 67*; WRN helicase inh-2: 22µM*; TO DNA binding: inactive; BLM helicase inh: 22µM*

What do the screens show for `CCn1c(O)c(C=Nc2ccc(N3CCOCC3)c(Br)c2)c(=O)n(CC)c1=S`?
WRN helicase inh-1: 8%; POLB inh: 30%; Pol iota inh: 20%; FEN1 inh-1: 8%; Pol kappa inh-1: -13%; Pol eta inh-1: -13%

Results for CN(C(=O)Cc1ccc(Cl)c(Cl)c1)[C@H](CN1CCCC1)c1cccc(N=C=S)c1 ?
Pol kappa inh-1: -10%[19.4 µM]

Results for C[C@@H]1CC[C@H]2[C@@H](C)C(=O)O[C@@H]3OC4(C)CC[C@@H]1[C@]32OO4 ?
Pol kappa inh-1: -15%[60.1 µM]

How did Cc1cc(/C=C2\C(=O)NC(=O)N(c3ccc(Br)cc3)C2=O)c(C)n1-c1cc(C(=O)O)cc(C(=O)O)c1 do in these assays?
WRN helicase inh-1: 22µM*; POLB inh: 28µM*; Pol iota inh: inconclusive; FEN1 inh-1: inconclusive; Pol kappa inh-1: 2.8µM*; Pol eta inh-1: 2.5µM*; TbPGK inh: inconclusive; Pol iota confirm: 21*; Pol kappa inh-2: 3*; Pol eta inh-2: 12*; FEN1 inh-2: inconclusive; WRN helicase inh-2: 24µM*; TO DNA binding: 0%; BLM helicase inh: -17%

How did O=C1C(=O)c2cccc3cccc1c23 do in these assays?
WRN helicase inh-1: 6%; POLB inh: 1%; Pol iota inh: 4%; FEN1 inh-1: 8%; Pol kappa inh-1: -5%; Pol eta inh-1: -20%

Results for CN(CCc1ccc(Cl)c(Cl)c1)[C@H]1CCCC[C@H]1N1CCCC1 ?
Pol kappa inh-1: -5%[19.4 µM]

Results for Cn1cccc1/C=C1\C(=O)NC(=O)N(Cc2ccco2)C1=O ?
WRN helicase inh-1: 40µM*; POLB inh: 14µM*; Pol iota inh: 7.9µM*; FEN1 inh-1: inconclusive; Pol kappa inh-1: 22µM*; Pol eta inh-1: 10µM*; Pol iota confirm: 17*; Pol eta inh-2: 17*; WRN helicase inh-2: 19µM*; TO DNA binding: -8%; BLM helicase inh: 8.6µM*

How did C[n+]1c2cc(N)ccc2cc2ccc(N)cc21 do in these assays?
WRN helicase inh-1: 18µM*; Pol iota inh: 7.9µM*; FEN1 inh-1: 8.9µM*; Pol kappa inh-1: 22µM*; Pol eta inh-1: 45µM*; Pol iota confirm: 9.5*; Pol kappa inh-2: 7.5*; Pol eta inh-2: 30*; WRN helicase inh-2: 11µM*; BLM helicase inh: 12µM*

How did C=C(C)[C@]12C[C@@H](C)[C@@]34O[C@](Cc5ccccc5)(O[C@@H]1[C@@H]3C=C(COC(=O)Cc1ccc(O)c(OC)c1)C[C@]1(O)C(=O)C(C)=C[C@@H]41)O2 do in these assays?
Pol kappa inh-1: -14%[60.1 µM]
